Several values for one entry are separate records, joined by “and”; a condition that tells them apart may be missing. Identical values can stand only once. Inconclusive results are not listed. More than one record can exist for a structure, and the calls need not agree. Activity calls are given as the source filed them. Calls come from the whole dose curve; as a rule, active = well fitted curve in the direction sought with a large enough effect; inconclusive = small, poorly fitted or top-dose-only effect, or another doubt; inactive = no such curve, though single readings can be large; an effect the other way counts as inactive or inconclusive.

This passage reports outcome and Potency results from PubChem BioAssay (NCATS).

Experiment [1] addresses Metallo-beta-lactamase type 2 (Klebsiella pneumoniae) (UniProt C7C422). In words: qHTS to identify inhibitors of the New Delhi Metallo-beta-lactamase (NDM): assay validation screen against the NCATS LOPAC Collection (AID 1794843).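 Note: nitrocefin turnover by NDM-1 measured as 485 nm absorbance at plateau.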 The gist of the method:
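NDM-1 at 2 nM final in 50 mM HEPES pH 7.0 with 1 uM ZnSO4 and 0.01% Tween20 was preincubated with library compounds in DMSO. Nitrocefin (50 uM stock) was then added, and absorbance at 485 nm was read at the kinetic plateau.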

Experiment [2] addresses Glutathione peroxidase 1 (Homo sapiens) (UniProt P07203). The experiment in a line: Primary qHTS Assay for Inhibitors of Recombinant Selenoprotein Glutathione Peroxidase 1 (GPX1) (AID 1845191). Note: nearly all actives have a fitted effect of over 65% in size. The essentials:
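Recombinant GPX1 (10 nM final) was preincubated with compound for 30 min at room temperature, then reacted with 1 mM GSH, 0.5 mM CHP, 0.5 mM NADPH and 100 nM glutathione reductase; NADPH fluorescence (340/450 nm) was read at 0 and 15 min.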

Experiment [3] deals with Phospholipid hydroperoxide glutathione peroxidase GPX4 (Homo sapiens) (UniProt P36969). In words: Primary qHTS Assay for Inhibitors of Recombinant Selenoprotein Glutathione Peroxidase 4 (GPX4) (AID 1845192). Note: nearly all actives have a fitted effect of over 65% in size. Note: potency is the fitted concentration of half-maximal effect. The gist of the method: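 GR-coupled readout: 100 nM GR, 1 mM GSH, 0.5 mM NADPH; NADPH fluorescence (ex 340/em 450 nm) read at t=0 and after 15 min RT. GPX4 200 nM, preincubated 30 min with compound; substrate 0.5 mM CHP.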
Chain of Phospholipid hydroperoxide glutathione peroxidase GPX4 (Homo sapiens) (P36969 whole entry, looked up): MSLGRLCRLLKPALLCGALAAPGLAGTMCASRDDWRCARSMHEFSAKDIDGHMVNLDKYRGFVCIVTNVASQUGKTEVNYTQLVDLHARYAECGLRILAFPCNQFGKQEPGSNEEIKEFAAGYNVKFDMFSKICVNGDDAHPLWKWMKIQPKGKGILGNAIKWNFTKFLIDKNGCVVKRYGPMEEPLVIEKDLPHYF

Experiment [4] concerns the target Luciferin 4-monooxygenase (Photinus pyralis) (UniProt P08659). The experiment in a line: Primary firefly luciferase (FLuc) qHTS assay for identification of artifact compounds. (AID 1845220). Note: nearly all actives have a fitted effect of over 60% in size. The gist of the method: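 qHTS, 15 min compound preincubation with substrate (10 uM luciferin, 10 uM ATP) at RT, then 10 nM FLuc; 5 min; luminescence; % inhibition vs no-enzyme/DMSO controls, 4-parameter Hill fit.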

The nature of experiment [5]: Primary fluorescence-based thiol-reactive (MSTI) qHTS assay for identification of artifact compounds. (AID 1845221).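 Note: thiol-reactive compounds lower the probe fluorescence signal; nearly all actives have a fitted effect of over 65% in size.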 The essentials:
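Probe: MSTI 4 uM, PBS pH 7.4, 2% DMSO. Incubation 1 h, RT, light-protected. Readout fluorescence 525/598 nm.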

For experiment [6], the system named is Nanoluciferase (engineered Oplophorus gracilirostris luciferase). In words: Primary Nanoluciferase (NLuc) qHTS assay for identification of artifact compounds. (AID 1845222). The gist of the method:
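Luminescence read-out of secreted NLuc in S16 cell conditioned medium (1:55); compounds tested with 15 min RT preincubation, then Nano-Glo substrate 1:100, 5 min. % inhibition vs no-enzyme and DMSO controls, 4-parameter Hill fit.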

Experiment [7] is described as follows: Primary redox qHTS assay for identification of artifact compounds. (AID 1845223). The essentials: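 Amplex Red (25 uM) and HRP (250 mU/mL) in HBSS, with compounds for 15 min, then 250 uM DTT for 30 min, room temperature, dark. Fluorescence 525/598 nm read; normalized to DMSO and 10 uM DA3003; Hill fit.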
A short description of experiment [8]: Quantitative High-Throughput drug screen in 47 multiple myeloma cell lines against the NCATS MIPE library collection: FR4_PLB cell viability assay (AID 1918924; note: nearly all actives have a fitted effect of over 35% in size; note: potency is the fitted concentration of half-maximal effect). The gist of the method: (§1)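 Viability readout: CellTiter-Glo luminescence following 5 min room-temperature incubation with reagent. Prior exposure: 48 h, 37C, humidified 5% CO2, 500 cells per well.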

The nature of experiment [9]: Quantitative High-Throughput drug screen in 47 multiple myeloma cell lines against the NCATS MIPE library collection: AMO1_DSMZ cell viability assay (AID 1918927; note: nearly all actives have a fitted effect of over 30% in size; note: potency is the fitted concentration of half-maximal effect). The essentials: (§2)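 Relative luminescence from CellTiter-Glo served as the viability signal, referenced to DMSO-treated (100%) and cell-free medium (0%) controls. Treatment lasted 48 hours at 37C with 500 cells per well.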

The nature of experiment [10]: Quantitative High-Throughput drug screen in 47 multiple myeloma cell lines against the NCATS MIPE library collection: ARP1_JJKsccF8 cell viability assay (AID 1918928; note: nearly all actives have a fitted effect of over 40% in size; note: potency is the fitted concentration of half-maximal effect). The gist of the method: (§3)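 Myeloma cells, 500 per well, were exposed to MIPE 4.0 drugs by pin transfer for 48 h at 37 °C, 5% CO2. Viability was read as ATP luminescence with CellTiter-Glo, normalised to DMSO-only (100%) and medium-only (0%) wells.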

Experiment [11] in a line: Quantitative High-Throughput drug screen in 47 multiple myeloma cell lines against the NCATS MIPE library collection: ARD_JJKsccE7 cell viability assay (AID 1918929; note: potency is the fitted concentration of half-maximal effect). The gist of the method:
as §2

The nature of experiment [12]: Quantitative High-Throughput drug screen in 47 multiple myeloma cell lines against the NCATS MIPE library collection: Karpas620_DSMZ cell viability assay (AID 1918959). Note: nearly all actives have a fitted effect of over 30% in size. Note: potency is the fitted concentration of half-maximal effect. The gist of the method: as §1
Experiment [13] in a line: Quantitative High-Throughput drug screen in 47 multiple myeloma cell lines against the NCATS MIPE library collection: JIM3_ECACC cell viability assay (AID 1918963; note: nearly all actives have a fitted effect of over 35% in size; note: potency is the fitted concentration of half-maximal effect). The essentials: as §1
Experiment [14] in a line: Quantitative High-Throughput drug screen in 47 multiple myeloma cell lines against the NCATS MIPE library collection: EJM_DSMZ cell viability assay (AID 1918926; note: nearly all actives have a fitted effect of over 30% in size; note: potency is the fitted concentration of half-maximal effect). The essentials:
as §2

Experiment [15] is described as follows: Quantitative High-Throughput drug screen in 47 multiple myeloma cell lines against the NCATS MIPE library collection: KMM1_JCRB cell viability assay (AID 1918960). Note: nearly all actives have a fitted effect of over 30% in size. The essentials: as §3
Experiment [16] in a line: Quantitative High-Throughput drug screen in 47 multiple myeloma cell lines against the NCATS MIPE library collection: Karpas417_ECACC cell viability assay (AID 1918961). Note: potency is the fitted concentration of half-maximal effect. The following applies: Karpas417 myeloma viability, CellTiter-Glo ATP luminescence, 48 h; viability (% of DMSO): at 45.8 µM (top of the series). The gist of the method:
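Approved and investigational drugs from MIPE 4.0 were added by pin tool to 500 cells per well. After 48 hours at 37C, ATP-based CellTiter-Glo luminescence indicated remaining viability.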

Experiment [17] is described as follows: Quantitative High-Throughput drug screen in 47 multiple myeloma cell lines against the NCATS MIPE library collection: Delta47_JCRB cell viability assay (AID 1918925; note: potency is the fitted concentration of half-maximal effect; nearly all actives have a fitted effect of over 45% in size). The gist of the method:
as §2

The nature of experiment [18]: Quantitative High-Throughput drug screen in 47 multiple myeloma cell lines against the NCATS MIPE library collection: KHM11_PLB cell viability assay (AID 1918962). Note: nearly all actives have a fitted effect of over 35% in size. Note: potency is the fitted concentration of half-maximal effect. The essentials: as §1
Experiment [19] can be described thus: Quantitative High-Throughput drug screen in 47 multiple myeloma cell lines against the NCATS MIPE library collection: JIM1_ECACC cell viability assay (AID 1918964; note: potency is the fitted concentration of half-maximal effect). The gist of the method: as §2

Chain of Glutathione peroxidase 1 (Homo sapiens) (P07203 whole entry, looked up): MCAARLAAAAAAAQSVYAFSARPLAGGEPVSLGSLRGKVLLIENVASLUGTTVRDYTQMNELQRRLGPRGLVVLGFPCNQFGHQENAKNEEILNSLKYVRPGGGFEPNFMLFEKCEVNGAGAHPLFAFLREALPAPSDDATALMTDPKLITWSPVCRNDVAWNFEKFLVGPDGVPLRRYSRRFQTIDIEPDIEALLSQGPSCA
Chain of Metallo-beta-lactamase type 2 (Klebsiella pneumoniae) (C7C422 whole entry, looked up): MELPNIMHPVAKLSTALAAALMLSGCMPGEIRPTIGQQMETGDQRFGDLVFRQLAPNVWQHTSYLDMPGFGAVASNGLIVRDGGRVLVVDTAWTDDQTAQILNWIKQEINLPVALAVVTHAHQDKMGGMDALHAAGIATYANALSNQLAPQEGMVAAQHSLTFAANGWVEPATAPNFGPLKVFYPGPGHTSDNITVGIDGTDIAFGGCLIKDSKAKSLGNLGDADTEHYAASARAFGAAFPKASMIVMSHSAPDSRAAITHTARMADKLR

`CN(C)CCCC1(c2ccc(F)cc2)OCc2cc(C#N)ccc21` (stereo not drawn): the molecule was called inactive in [1], in [6] and in [7]. For the same molecule, the Potency result in experiment [2], in experiment [3], in experiment [4], in experiment [5], in [8] and in experiment [9] was “inactive” throughout. The Potency result in experiment [10], in [11], in experiment [12] and in [13] was “inactive” each time.
With `O=c1c(O)c(-c2ccc(O)cc2O)oc2cc(O)cc(O)c12`, in experiment [1], the call was inactive. The Potency result in experiment [3] was “inactive and 10.1 µM (active)”. Also, the Potency entry in experiment [8], in [14], in experiment [10], in experiment [11], in [15] and in [16] was “inactive” throughout.
Turning to `CC(C)c1ccc2c(c1)c(SC(C)(C)C)c(CC(C)(C)C(=O)O)n2Cc1ccc(Cl)cc1`, the call in experiment [1] was inactive. Besides, the Potency entry in [2], in experiment [3], in experiment [9], in experiment [12], in experiment [18] and in experiment [19] was “inactive” each time. The Potency in [17] is 26400 nM (active).
For the molecule `O=C(CCc1ccc(O)cc1)c1c(O)cc(O)cc1O`, the result in experiment [1] was inactive. In addition, the Potency in experiment [17] was 118 nM (active); in [9], 590 nM (active); in [10] it was 1320 nM (active); in experiment [11] it was 372 nM (active); in experiment [12], 1320 nM (active); in experiment [16] it was 132 nM (active).
Take `NCCCCNCCCN`: the outcome in experiment [1] was inactive. Also, the Potency result in experiment [3], in experiment [9] and in experiment [11] was “inactive” throughout. In addition, the Potency in experiment [17] was 23500 nM (active); in experiment [14], 23500 nM (active); in [10], 16600 nM (active); in experiment [12] it was 18700 nM (active).
For the molecule `O=C1NC(=O)C(c2ccccc2[N+](=O)[O-])=C1Nc1ccc(O)c(Cl)c1`, the call in experiment [1] was inactive. The Potency entry in experiment [3], in [14], in experiment [10], in experiment [12] and in experiment [19] was “inactive” throughout.
In the case of `CC1(C)NC(=O)N(c2ccc([N+](=O)[O-])c(C(F)(F)F)c2)C1=O`, in experiment [1], the molecule was classed as inactive. In addition, the Potency result in experiment [2], in experiment [3], in experiment [9], in experiment [11], in [12] and in [15] was “inactive” throughout. Besides, the Potency in [19] was 235 nM (active).
For the molecule `Oc1ccc(-c2nc(-c3ccc(F)cc3)c(-c3ccncc3)[nH]2)cc1`, the call in experiment [1] was inactive. The Potency is 5900 nM (active) in experiment [17] and 14800 nM (active) in [13]. The Potency entry in experiment [9], in experiment [11], in [12] and in [15] was “inactive” each time.
Regarding `Clc1ccc2c(N3CCN(CCCN4CCN(c5ccnc6cc(Cl)ccc56)CC4)CC3)ccnc2c1`, the molecule was called inactive in experiment [1]. In addition, the Potency result in [2], in experiment [3], in [8], in [9], in [11] and in experiment [12] was “inactive” each time. In addition, the Potency entry in experiment [13] is “inactive”.
For the molecule `CCOC(=O)C1=C(O)C(=O)N(Cc2ccccc2)C1`, the result in experiment [1] was inactive. Besides, the Potency entry in experiment [2], in experiment [8], in [14], in experiment [9], in experiment [11] and in experiment [12] was “inactive” in each case. The Potency entry in [15] and in experiment [13] was “inactive” throughout.
In the case of `CC(C)C[C@H](NC(=O)[C@H](Cc1ccccc1)NC(=O)c1cnccn1)B(O)O`, the Potency entry in [2], in [3], in experiment [4] and in [5] was “inactive” in each case. For the same molecule, the molecule was called inactive in experiment [6] and in experiment [7]. In addition, the Potency in [8] was 9.3 nM (active); in experiment [14], 16.6 nM (active); in [10] it was 8.3 nM (active); in experiment [18], 8.3 nM (active); in [13] it was 23.5 nM (active).
